Experiment [1] is described as follows: SDT Cancer Cell Toxicity qHTS against the NCATS CANVASS Library (AID 1347365).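 Note: SDT canine glioma cells 500 per well in 1536 well plates; nearly all actives have a fitted effect of over 60% in size.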 The procedure, abridged:
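SDT dog glioma cells (500/well) exposed to an 11-point compound series for 72 hr at 37C, 5% CO2. Cytotoxicity read as ATP content by CellTiterGlo luminescence; bortezomib titration as control.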

Experiment [2] is described as follows: KB-3-1 Cancer Cell Toxicity qHTS against the NCATS CANVASS Library (AID 1347366). Note: nearly all actives have a fitted effect of over 75% in size. To be noted: outcome: dose series up to 46.1 µM. The procedure, abridged: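 Luminescence from CellTiter-Glo (10 min, room temperature) measured KB-3-1 viability after 72 hr compound exposure at 37C. Cells were seeded at 500/well and tested in an 11-point series.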
A short description of experiment [3]: qHTS for ATAD5 Agonist screened against the NCATS CANVASS Library (AID 1347367).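 Note: luciferase reporter driven by ATAD5 which rises upon DNA damage.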 The procedure, abridged:
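HEK293T-ATAD5 luc reporter; 2000 cells/well; 5hr settle; cpd 11-pt qHTS; 16hr 37C 5% CO2 dark; viability by CellTiter-Fluor (AFC fluorescence); then luciferase luminescence, 30min RT.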

A short description of experiment [4]: G06 Cancer Cell Toxicity qHTS against the NCATS CANVASS Library (AID 1347368). Note: nearly all actives have a fitted effect of over 60% in size. In outline:
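G06 dog glioma cells, 500 per well, exposed 72 hr at 37C, 5% CO2 to compounds in an 11-point series. Cytotoxicity read as ATP content by CellTiterGlo luminescence.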

A short description of experiment [5]: MCF7 Cancer Cell Toxicity qHTS against the NCATS CANVASS Library (AID 1347369). To be noted: MCF7 viability, ATP luminescence (CellTiter-Glo), 72 h; at 46 µM (top of the series). In outline: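 Cells seeded at 500/well, then compound pinned. Plates incubated 72 hr at 37C, 5% CO2. CellTiterGlo added; luminescence read.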
Experiment [6] in a line: qHTS for ATAD5 Antagonist screened against the NCATS CANVASS Library (AID 1347370).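 Note: HEK293T cells carrying an ATAD5 luciferase reporter co-treated with 10 µM 5-fluorouridine; nearly all actives have a fitted effect of over 65% in size.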 In outline: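 HEK293T cells with stably integrated ATAD5-luciferase reporter, 2000/well, 5 h attachment; compounds plus 10 µM 5-fluorouridine, 16 h at 37 °C. Luciferase luminescence read, with CellTiter-Fluor viability read first.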
A short description of experiment [7]: J3T Cancer Cell Toxicity qHTS against the NCATS CANVASS Library (AID 1347371). To be noted: outcome: dose series up to 46.1 µM. The procedure, abridged: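 J3T dog glioma cells, 500 per well, treated 72 h at 37C with compounds (11-point qHTS); viability from ATP content by CellTiterGlo luminescence; bortezomib titration as control.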
For experiment [8], the target named is Nuclear receptor subfamily 1 group I member 3 (Homo sapiens) (UniProt Q14994). Description: qHTS for Constitutive Androstane Receptor (CAR) Antagonist screened against the NCATS CANVASS Library (AID 1347372).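 Note: cells stimulated with 50 nM CITCO agonist so inhibition reflects antagonism.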 In outline:
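HepG2 cells stably carrying hCAR and a CYP2B6-2.2kb luciferase reporter were exposed to compounds plus 50 nM CITCO for 24hr at 37C. CAR activity was read by ONE-Glo luminescence, with viability measured first by CellTiter-Fluor.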

Experiment [9] shares this target. Kind of experiment: qHTS for Constitutive Androstane Receptor (CAR) Agonist screened against the NCATS CANVASS Library (AID 1347373).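 Note: every well also contained 1.5 µM PK11195 alongside the test compound.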 The procedure, abridged:
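HepG2 cells stably carrying hCAR and a CYP2B6-2.2kb luciferase reporter, treated 24hr at 37C with compounds plus 1.5uM PK11195; activation by ONE-Glo luminescence, viability by CellTiter-Fluor.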

Experiment [10] can be described thus: qHTS for Hypoxia signaling pathway (HIF-1) agonists against the NCATS CANVASS Library (AID 1347375). In outline: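 HRE-bla ME-180 cells (0.5% dialyzed FBS) were pre-incubated 5 hrs at 37C, then exposed to compounds in an 11-point series for 17 hrs. Read-out was CCF4-AM beta-lactamase FRET (460/530 nm emissions), with CellTiter-Glo viability in the same wells.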

Experiment [11] in a line: 10-beta competent E. coli microbial cell viability qHTS against the NCATS CANVASS Library (AID 1347376). The procedure, abridged:
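10-beta competent E. coli (0.2 OD) were exposed overnight at 37C to compounds in an 11-point series. Viability was read as ATP-dependent BacTiter-Glo luminescence after 20 min at room temperature.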

Experiment [12] in a line: qHTS for H2AX Agonists against the NCATS CANVASS Library (AID 1347378).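 Note: phospho-H2AX S139 level in CHO-K1 lysates by TR-FRET emission ratio.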 The procedure, abridged:
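CHO-K1, 1000 cells/well, o/n 37C; cpd several conc, 3 hr 37C, 0.76% DMSO; lyse 30 min RT; cryptate anti-pH2AX(S139) + d2 anti-H2AX, 24 hr RT; HTRF 665/620.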

A short description of experiment [13]: qHTS for Inflammasome Signaling Inhibitors: IL-1-beta AlphaLISA screen against the NCATS CANVASS Library (AID 1347379).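 Note: human THP-1 cells primed with LPS then triggered with ATP.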 To be noted: outcome: dose series up to 57.5 µM. In outline: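 THP-1 cells pretreated 1 hr with compound (up to 57.5 uM final), then stimulated with LPS (250 ng/mL final) and ATP (1.25 mM final). Secreted IL-1B measured by AlphaLISA after 16 hr; glyburide as positive control.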

Experiment [14] in a line: qHTS for Antimalaria activity screened against the NCATS CANVASS Library (AID 1347380).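 Note: Plasmodium falciparum strain Dd2 asexual parasites grown in red blood cells; nearly all actives have a fitted effect of over 40% in size.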 The procedure, abridged: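 Red blood cells infected with P. falciparum Dd2 (2.5% hematocrit final, 0.3% parasitemia) were exposed to compounds in an 11-point qHTS series for 72 hr at 37C under 5% O2 and 5% CO2. Lysis buffer with SYBR Green was then added for 18 hr, and fluorescence was read at 485/535 nm.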

The nature of experiment [15]: Inflammasome Signaling qHTS Counterscreen: IL-1-beta AlphaLISA counterscreen against the NCATS CANVASS Library (AID 1347381).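 Note: cell-free check with purified IL-1β in medium and no THP-1 cells.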 The procedure, abridged: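 Cell-free interference check: compounds added to medium spiked with 4 pg purified IL-1β. Anti-IL-1β acceptor beads (6 ug/mL) with 0.6 nM biotinylated antibody added for 1 h at RT, then streptavidin donor beads (24 ug/mL) for 30 min in the dark. AlphaLISA read at 680/615 nm.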

Experiment [16] is described as follows: Cytotoxicity qHTS for assessment of Hepg2 cells membrane integrity screened against the NCATS CANVASS Library (AID 1347387). The procedure, abridged:
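HepG2 cells (2000/well) attached overnight, then exposed 5 hr at 37C to compounds in an 11-point series (0.59 nM - 46 uM final). LDH release from damaged membranes read fluorometrically (CytoTox-ONE; 560/590 nm) after 10 min at room temperature.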

Experiment [17] in a line: qHTS for Activators of p53 Stress Response Pathway screened against the NCATS CANVASS Library (AID 1347388). The procedure, abridged:
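p53RE-bla HCT-116 cells (4000/well) were plated 5 h at 37C, exposed to compounds for 16 h at 37C over an 11-point concentration series, then loaded with CCF4 for 2 h at room temperature; 460/530 nm emission ratio read.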

The nature of experiment [18]: qHTS assay for small molecule disruptors of mitochondrial membrane potential screened against the NCATS CANVASS Library (AID 1347389). Note: nearly all actives have a fitted effect of over 60% in size. The procedure, abridged:
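HepG2 cells (2,000/well) plated overnight, then exposed to compounds in 11-point qHTS series for 1 h at 37C before 30 min Mito-MPS dye; depolarization read as fall in red aggregate (590 nm) to green monomer (535 nm) fluorescence.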

Experiment [19] in a line: DH5-alpha competent E. coli microbial cell viability qHTS against the NCATS CANVASS Library (AID 1347377). In outline: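 DH5-alpha E. coli suspension was exposed to an 11-point compound series overnight at 37 °C. Viable cells quantified by ATP luminescence (BacTiter-Glo) after 20 min at room temperature.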
The nature of experiment [20]: qHTS for Hypoxia signaling pathway (HIF-1) antagonists against the NCATS CANVASS Library (AID 1347374). Note: potency is the fitted concentration of half-maximal effect; nearly all actives have a fitted effect of over 60% in size. To be noted: HRE-bla ME-180 cells, HIF-1 beta-lactamase reporter, CoCl2. The procedure, abridged: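 HRE-bla ME-180 cells in medium with 0.5% dialyzed FBS received compounds (11-point series) plus CoCl2 (60 uM addition stock) for 17 hrs at 37C. Beta-lactamase activity read with CCF4 (405 nm ex, 460/530 nm em); CellTiter-Glo viability measured in same wells.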

Inconclusive results are not listed. The source made the active and inactive calls. Calls come from the whole dose curve; as a rule, active = well fitted curve in the direction sought with a large enough effect; inconclusive = small, poorly fitted or top-dose-only effect, or another doubt; inactive = no such curve, though single readings can be large; an effect the other way counts as inactive or inconclusive.

From PubChem BioAssay (NCATS) come the findings set out here.

Sequence of Nuclear receptor subfamily 1 group I member 3 (Homo sapiens) (Q14994 whole entry, looked up): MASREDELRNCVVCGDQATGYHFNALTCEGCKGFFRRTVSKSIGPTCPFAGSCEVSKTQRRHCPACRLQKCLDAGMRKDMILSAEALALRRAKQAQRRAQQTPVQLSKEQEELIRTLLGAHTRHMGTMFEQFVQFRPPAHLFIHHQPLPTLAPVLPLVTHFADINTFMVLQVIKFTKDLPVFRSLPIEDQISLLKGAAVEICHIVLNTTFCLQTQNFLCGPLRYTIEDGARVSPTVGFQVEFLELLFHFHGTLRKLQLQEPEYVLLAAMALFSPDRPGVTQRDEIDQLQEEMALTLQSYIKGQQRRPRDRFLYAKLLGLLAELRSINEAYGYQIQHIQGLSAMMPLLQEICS

`O=c1cc(-c2ccccc2)oc2cc(O)c(O)c(O)c12`: the result in experiment [1], in [2], in experiment [3], in [4], in experiment [5] and in experiment [6] was inactive. The result in experiment [7], in experiment [8], in [9], in [10], in experiment [11] and in [12] was inactive. The molecule was called inactive in experiment [13], in experiment [14], in experiment [15], in [16], in experiment [17] and in experiment [18].
As for `COC(=O)[C@@H]1[C@H]2C[C@H]3c4[nH]c5ccccc5c4CCN3C[C@@H]2CC[C@@H]1O`, the molecule was classed as inactive in [1], in experiment [2], in [3], in experiment [4], in experiment [5] and in experiment [6]. The call in [7], in experiment [8], in experiment [9], in [11], in experiment [19] and in experiment [12] was inactive. In addition, the outcome in experiment [13], in experiment [14], in experiment [15], in experiment [16], in experiment [17] and in [18] was inactive.
Consider `O=C(O)C(O)Cc1ccc(O)c(O)c1` (centres undefined), for which the outcome in experiment [1], in [2], in experiment [3], in experiment [4], in experiment [6] and in experiment [7] was inactive. The result in [8], in experiment [9], in experiment [10], in experiment [11], in [19] and in [12] was inactive. The molecule was called inactive in [13], in [15], in experiment [16], in experiment [17] and in experiment [18]. Further, the Potency in experiment [20] was 8.38 µM (active).
